Measurements taken from the supplement of paper PMC11732987, “Enantioselective OTUD7B fragment discovery through chemoproteomics screening and high-throughput optimisation” (Communications Chemistry, 2025).

Assays:
Experiment in all cases: log2 ratio of Biotin-Ahx-Ub-VS probe labelling (fragment/DMSO); higher = less target engagement (more negative = stronger competition), active = hit call of the paper (q ≤ 0.05, log2 ratio ≤ -1)
Details in all cases: compound concentration: 200 uM; treatment time: 3 h
USP19 = molecular target: T1, USP19 (UniProt O94966)
T1 sequence (whole entry): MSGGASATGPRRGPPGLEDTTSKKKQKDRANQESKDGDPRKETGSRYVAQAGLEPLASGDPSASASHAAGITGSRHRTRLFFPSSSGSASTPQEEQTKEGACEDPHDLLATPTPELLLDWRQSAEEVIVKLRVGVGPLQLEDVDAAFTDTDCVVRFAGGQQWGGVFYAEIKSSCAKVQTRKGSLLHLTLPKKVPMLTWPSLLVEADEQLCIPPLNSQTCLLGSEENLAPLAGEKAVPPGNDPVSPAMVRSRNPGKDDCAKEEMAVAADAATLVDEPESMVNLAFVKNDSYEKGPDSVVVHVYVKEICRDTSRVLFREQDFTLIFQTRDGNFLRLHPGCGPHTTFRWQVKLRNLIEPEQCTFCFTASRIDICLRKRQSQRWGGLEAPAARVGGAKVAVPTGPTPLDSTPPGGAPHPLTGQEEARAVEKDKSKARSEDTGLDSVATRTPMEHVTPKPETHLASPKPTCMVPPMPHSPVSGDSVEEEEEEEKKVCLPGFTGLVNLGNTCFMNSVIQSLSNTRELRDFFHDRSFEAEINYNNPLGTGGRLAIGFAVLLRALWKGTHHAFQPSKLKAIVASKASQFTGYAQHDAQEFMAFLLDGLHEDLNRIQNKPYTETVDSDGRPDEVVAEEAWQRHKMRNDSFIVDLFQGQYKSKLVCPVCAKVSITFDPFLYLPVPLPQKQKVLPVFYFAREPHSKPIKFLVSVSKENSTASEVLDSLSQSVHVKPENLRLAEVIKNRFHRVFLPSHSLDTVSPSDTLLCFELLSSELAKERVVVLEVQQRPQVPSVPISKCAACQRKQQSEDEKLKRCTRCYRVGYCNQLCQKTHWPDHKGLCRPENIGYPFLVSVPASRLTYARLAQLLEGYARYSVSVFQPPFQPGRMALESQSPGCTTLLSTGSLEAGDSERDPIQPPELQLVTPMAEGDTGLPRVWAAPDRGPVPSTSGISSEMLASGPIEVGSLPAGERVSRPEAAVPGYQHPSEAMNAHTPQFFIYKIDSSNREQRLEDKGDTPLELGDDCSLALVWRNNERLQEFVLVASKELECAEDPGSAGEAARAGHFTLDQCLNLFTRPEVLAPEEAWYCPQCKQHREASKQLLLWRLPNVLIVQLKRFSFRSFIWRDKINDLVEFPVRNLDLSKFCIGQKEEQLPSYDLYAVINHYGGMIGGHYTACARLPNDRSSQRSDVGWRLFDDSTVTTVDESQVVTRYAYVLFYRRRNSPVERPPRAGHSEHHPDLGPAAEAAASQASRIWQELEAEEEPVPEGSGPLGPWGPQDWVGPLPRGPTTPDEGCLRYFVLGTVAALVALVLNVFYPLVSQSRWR
Outline: (§1)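 HEK293T lysate in Tris/CHAPS/IGEPAL buffer with protease inhibitors (495 µg per sample) was given fragment at 200 µM or vehicle for 3 h, in triplicate. It then received Biotin-Ahx-Ub-VS at 0.5 µM final for 1 h. Labelled DUBs were NeutrAvidin-enriched, digested with LysC and trypsin, and run by diaPASEF LC-MS/MS. Values are average log2 fragment/vehicle ratios by unpaired t-test on global-median-normalised Spectronaut quantities of proteins with ≥2 unique peptides.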

USP22 = molecular target: T2, USP22 (UniProt Q9UPT9)
T2 sequence (whole entry): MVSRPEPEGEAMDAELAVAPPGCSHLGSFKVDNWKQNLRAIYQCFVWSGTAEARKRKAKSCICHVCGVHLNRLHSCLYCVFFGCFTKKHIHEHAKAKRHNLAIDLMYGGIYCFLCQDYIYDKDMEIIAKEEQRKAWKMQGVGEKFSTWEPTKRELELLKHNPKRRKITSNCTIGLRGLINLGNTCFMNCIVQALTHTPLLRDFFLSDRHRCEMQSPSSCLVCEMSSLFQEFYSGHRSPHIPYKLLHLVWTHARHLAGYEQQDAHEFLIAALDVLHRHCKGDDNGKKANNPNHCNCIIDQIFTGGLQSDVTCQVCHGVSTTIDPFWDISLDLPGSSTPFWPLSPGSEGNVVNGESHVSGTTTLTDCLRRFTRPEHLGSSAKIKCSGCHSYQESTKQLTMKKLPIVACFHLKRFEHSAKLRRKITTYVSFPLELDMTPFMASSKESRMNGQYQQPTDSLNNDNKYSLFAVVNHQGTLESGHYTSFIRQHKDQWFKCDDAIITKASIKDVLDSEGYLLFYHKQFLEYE
Outline: as §1

USP24 = USP24 (UniProt Q9UPU5)
Sequence of USP24 (Q9UPU5 whole entry): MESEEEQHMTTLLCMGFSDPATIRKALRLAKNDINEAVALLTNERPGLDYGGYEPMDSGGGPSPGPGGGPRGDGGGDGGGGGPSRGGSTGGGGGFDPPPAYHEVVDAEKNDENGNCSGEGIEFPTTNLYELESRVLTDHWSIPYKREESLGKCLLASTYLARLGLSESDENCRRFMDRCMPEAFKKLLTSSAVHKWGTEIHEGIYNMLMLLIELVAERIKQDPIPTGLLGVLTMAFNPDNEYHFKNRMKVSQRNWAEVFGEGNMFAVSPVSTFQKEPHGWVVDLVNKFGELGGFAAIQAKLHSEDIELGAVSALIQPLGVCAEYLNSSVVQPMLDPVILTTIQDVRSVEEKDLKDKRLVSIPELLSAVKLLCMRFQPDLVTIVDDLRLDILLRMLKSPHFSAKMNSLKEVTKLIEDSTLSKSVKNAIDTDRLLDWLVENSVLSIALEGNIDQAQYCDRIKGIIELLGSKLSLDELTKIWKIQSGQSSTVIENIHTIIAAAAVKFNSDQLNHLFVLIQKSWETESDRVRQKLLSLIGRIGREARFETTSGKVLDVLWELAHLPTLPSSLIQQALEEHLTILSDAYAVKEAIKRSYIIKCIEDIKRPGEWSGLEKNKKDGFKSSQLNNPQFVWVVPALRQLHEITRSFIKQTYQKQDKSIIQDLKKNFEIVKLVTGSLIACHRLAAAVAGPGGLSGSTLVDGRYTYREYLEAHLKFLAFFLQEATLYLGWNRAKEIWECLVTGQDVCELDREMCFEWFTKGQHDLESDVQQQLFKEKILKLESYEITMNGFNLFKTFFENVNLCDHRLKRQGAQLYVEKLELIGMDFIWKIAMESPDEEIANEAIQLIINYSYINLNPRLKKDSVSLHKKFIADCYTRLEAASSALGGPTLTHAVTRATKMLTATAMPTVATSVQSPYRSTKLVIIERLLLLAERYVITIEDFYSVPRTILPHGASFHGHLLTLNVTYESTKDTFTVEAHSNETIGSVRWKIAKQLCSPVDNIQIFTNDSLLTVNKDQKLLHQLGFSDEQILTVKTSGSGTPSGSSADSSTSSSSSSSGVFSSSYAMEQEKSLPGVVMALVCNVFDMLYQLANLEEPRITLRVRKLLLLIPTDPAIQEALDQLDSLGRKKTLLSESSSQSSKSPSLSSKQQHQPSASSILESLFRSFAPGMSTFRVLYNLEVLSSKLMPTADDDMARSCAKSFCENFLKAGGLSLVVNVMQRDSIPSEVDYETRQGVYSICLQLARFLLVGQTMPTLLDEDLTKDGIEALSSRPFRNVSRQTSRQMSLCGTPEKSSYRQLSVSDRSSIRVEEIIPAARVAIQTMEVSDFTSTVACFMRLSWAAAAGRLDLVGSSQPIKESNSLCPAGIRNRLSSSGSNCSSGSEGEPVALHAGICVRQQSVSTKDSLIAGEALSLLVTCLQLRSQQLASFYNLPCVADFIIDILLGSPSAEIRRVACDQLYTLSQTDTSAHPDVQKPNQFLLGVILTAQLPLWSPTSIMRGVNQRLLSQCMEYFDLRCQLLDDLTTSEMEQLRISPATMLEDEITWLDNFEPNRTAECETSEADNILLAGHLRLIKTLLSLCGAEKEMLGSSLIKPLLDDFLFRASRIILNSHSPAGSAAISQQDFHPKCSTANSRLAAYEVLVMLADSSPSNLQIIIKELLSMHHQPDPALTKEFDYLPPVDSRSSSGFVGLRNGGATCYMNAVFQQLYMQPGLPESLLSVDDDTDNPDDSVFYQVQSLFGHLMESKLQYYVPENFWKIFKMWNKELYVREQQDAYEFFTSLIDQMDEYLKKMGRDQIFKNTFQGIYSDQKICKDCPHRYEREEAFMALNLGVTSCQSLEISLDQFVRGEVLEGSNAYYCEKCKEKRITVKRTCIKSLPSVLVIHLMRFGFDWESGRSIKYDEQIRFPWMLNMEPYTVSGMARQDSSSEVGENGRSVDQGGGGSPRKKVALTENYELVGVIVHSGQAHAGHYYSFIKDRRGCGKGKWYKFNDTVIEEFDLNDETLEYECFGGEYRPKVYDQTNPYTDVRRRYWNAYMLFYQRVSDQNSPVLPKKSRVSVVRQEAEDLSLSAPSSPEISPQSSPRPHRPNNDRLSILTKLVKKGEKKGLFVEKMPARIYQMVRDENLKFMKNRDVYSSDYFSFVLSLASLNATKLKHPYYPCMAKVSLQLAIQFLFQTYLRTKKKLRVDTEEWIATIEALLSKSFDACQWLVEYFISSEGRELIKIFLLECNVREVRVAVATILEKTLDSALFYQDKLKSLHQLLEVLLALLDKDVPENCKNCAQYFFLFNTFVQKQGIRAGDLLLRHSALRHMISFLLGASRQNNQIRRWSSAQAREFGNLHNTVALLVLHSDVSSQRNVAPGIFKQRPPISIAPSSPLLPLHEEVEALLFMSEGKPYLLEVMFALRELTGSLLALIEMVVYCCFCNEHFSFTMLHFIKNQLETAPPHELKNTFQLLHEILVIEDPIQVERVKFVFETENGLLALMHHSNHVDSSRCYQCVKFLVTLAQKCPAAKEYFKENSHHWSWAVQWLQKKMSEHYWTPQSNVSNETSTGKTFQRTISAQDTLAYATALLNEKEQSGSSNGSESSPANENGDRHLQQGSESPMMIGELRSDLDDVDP
Outline: as §1

USP25 = molecular target: T3, USP25 (UniProt Q9UHP3)
T3 sequence (whole entry): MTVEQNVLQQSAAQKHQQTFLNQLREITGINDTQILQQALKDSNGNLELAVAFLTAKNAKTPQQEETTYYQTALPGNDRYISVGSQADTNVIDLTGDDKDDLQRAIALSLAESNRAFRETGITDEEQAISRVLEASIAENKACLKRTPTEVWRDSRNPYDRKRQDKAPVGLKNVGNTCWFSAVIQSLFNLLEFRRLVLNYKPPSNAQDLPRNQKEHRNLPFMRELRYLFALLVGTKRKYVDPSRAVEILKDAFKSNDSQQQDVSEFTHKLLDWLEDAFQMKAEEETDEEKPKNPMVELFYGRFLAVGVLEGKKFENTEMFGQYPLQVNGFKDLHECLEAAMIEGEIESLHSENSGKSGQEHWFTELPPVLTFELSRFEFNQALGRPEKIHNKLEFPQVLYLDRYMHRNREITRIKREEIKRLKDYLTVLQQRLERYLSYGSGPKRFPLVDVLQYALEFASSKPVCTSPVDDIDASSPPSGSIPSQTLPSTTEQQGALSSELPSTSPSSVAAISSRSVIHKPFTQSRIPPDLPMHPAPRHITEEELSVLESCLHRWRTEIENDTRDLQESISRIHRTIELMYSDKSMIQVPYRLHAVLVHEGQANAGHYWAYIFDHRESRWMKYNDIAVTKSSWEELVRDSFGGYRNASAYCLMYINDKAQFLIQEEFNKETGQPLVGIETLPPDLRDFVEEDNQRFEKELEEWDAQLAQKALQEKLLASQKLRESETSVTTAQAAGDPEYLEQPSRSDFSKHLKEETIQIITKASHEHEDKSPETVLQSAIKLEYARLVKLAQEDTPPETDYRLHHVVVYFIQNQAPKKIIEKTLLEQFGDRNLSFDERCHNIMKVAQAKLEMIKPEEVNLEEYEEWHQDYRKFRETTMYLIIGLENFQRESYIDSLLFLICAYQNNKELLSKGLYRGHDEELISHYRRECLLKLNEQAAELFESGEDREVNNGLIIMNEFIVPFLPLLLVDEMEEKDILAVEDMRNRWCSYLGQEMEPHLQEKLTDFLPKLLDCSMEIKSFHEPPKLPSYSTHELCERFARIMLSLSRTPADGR
Outline: as §1

USP28 = molecular target: T4, USP28 (UniProt Q96RU2)
T4 sequence (whole entry): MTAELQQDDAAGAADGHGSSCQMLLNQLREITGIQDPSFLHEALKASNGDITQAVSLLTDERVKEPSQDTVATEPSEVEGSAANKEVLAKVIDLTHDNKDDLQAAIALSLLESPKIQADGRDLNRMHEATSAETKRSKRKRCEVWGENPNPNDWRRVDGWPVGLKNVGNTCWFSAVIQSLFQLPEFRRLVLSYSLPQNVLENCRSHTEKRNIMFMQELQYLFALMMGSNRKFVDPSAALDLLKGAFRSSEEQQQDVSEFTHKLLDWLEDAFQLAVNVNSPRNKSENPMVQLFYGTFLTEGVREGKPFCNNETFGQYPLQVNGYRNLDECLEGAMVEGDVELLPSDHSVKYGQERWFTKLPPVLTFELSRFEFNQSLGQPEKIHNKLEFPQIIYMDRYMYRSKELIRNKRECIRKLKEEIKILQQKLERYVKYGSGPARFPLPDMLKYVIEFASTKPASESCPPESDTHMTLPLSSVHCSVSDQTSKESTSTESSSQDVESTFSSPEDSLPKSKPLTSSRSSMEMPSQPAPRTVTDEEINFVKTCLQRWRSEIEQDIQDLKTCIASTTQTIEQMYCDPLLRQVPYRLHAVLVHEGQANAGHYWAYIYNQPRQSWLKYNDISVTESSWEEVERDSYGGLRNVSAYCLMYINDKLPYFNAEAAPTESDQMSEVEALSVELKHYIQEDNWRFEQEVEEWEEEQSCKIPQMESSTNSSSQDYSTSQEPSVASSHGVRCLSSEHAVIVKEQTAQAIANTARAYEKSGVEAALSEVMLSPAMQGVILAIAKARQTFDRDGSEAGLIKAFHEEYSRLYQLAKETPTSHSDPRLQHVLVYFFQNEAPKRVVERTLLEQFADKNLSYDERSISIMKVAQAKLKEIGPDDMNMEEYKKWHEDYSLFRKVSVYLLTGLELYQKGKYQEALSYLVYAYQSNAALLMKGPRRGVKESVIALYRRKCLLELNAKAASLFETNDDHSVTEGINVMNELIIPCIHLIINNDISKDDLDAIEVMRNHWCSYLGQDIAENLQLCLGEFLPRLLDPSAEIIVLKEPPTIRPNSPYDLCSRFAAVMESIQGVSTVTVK
Outline: as §1

Measured: log2 ratio of Biotin-Ahx-Ub-VS probe labelling

COc1ccc(C2CCCN2C(=O)CCl)c(OC)c1 (stereo not given)
inactive: USP19 -0.593 | USP22 -0.361 | USP24 -0.807 | USP25 -0.175 | USP28 -0.41
